About 13,000 (27%) of roughly 48,000 compounds showed an effect of 50% or more. Some of the results follow.
These compounds were tested on Wolbachia pipientis (assay: Anti-Wolbachia Cell-Based Screen). Settings: 5 µM.
Type: functional
Parameters: scale not given: in the data most compounds retested in dose-response had high values

SMILES	Percent Effect [%]
CCn1c(C)nnc1CN(C)C1CCN(CCc2cccs2)C1 (configuration not stated)	-15.8
CCc1ccc(CN(C/C=C/c2ccccc2)CCOC)nc1	-1.399
CN1CCCC2(CCN(S(=O)(=O)c3c(Cl)nc4sccn34)C2)C1=O (configuration not stated)	-6.903
CCc1[nH]c2c(CNC(=O)C3CCS(=O)(=O)CC3)cc(C)cc2c1C	-6.161
Cc1csc(CNC(=O)N(C)Cc2cnn(C)c2)n1	7.256
Cc1csc2ncc(-c3ccnc(NC4CCOCC4)n3)c(=O)n12	88.01
Cc1nn(C(C)(C)C)c(=O)n1CC(=O)NCC(F)(F)F	1.676
O=S1(=O)[C@@H](c2ccccc2)[C@H](CO)CN1c1ccccc1	106.6
CCc1nn(C)c(Cl)c1CN1CCN(c2ccc(Cl)nn2)CC1	-2.423
CC(C)c1nc(C2CCCN(C(=O)c3ccnc(N(C)C)c3)C2)no1 (configuration not stated)	-3.864
CC(=O)c1ccc(CN2C[C@@H](CN3CCC(O)CC3)[C@@H](CO)C2)cc1	-12.65
CC(C)c1nccn1C(C)C(=O)NC1CCN(S(C)(=O)=O)CC1 (configuration not stated)	-4.449
CS(=O)(=O)NCCNC(=O)C1(c2ccc(F)cc2)CC1	10.89
COC(=O)C1CCN(C(=O)c2ccc(C)c(NS(C)(=O)=O)c2)CC1	-2.362
Cc1cc(C)n(CC2CCCN2C(=O)c2cccnc2N(C)C)n1 (configuration not stated)	118
COCCn1cc(NCc2cn(C)nc2-c2ccncc2)cn1	0.5012
O=C1N(c2ccccc2)Cc2nc(=O)[nH]n21	8.633
O=C(c1ccc(SC(F)F)cc1)N1CCOCC1c1ncon1 (configuration not stated)	2.35
COc1cccc(COCC(=O)N2CCN(CC(C)(C)O)CC2)c1	-0.1486
CC(Cn1cccn1)NCc1csc(-c2ccccc2)n1 (configuration not stated)	5.94
CC(C)c1nsc(N2CCOC3(CCCC3)C2)n1	-27.55
O=C(O)C(F)(F)F.O=C(c1ccccc1F)N1C[C@@H]2COC[C@]2(COCc2cccnc2)C1	3.343
COc1cc(F)ccc1N(C)Cc1ccccn1	9.437
O=C(Cn1cccn1)N1CCC(Oc2ccc(C(F)(F)F)cn2)CC1	107

SMILES	Percent Effect [%]
O=C(Nc1c(F)cccc1F)N1CC(c2nc(C3CC3)no2)C1	16.35
COc1cc(C)ccc1S(=O)(=O)N1CC[C@](C)(O)[C@H](C)C1	-18.99
c1cnnc(N[C@@H]2CC[C@@H]3CN(Cc4ccc5[nH]ccc5c4)C[C@@H]32)c1	53.89
Cc1cccc(C(=O)N2CCN(S(C)(=O)=O)[C@@H]3CS(=O)(=O)C[C@@H]32)n1	-7.495
Cc1nc2cc(=O)[nH]n2c(C)c1CC(=O)Nc1cnn(C)c1	-2.134
COCCC1COC2(CCN(C(=O)C3CCC3)CC2)C1 (configuration not stated)	-7.726
O=C(C1=CCCC1)N1CCC[C@]2(C[C@@H](OCc3ccncc3)CO2)C1.O=C(O)C(F)(F)F	-18.3
O=C(C1SCCc2sccc21)N1CCN(CCO)CC1 (configuration not stated)	1.361
O=C(NCC1CCC2(CC1)OCCO2)c1ccncc1F	-3.003
Cc1cccc(C(=O)N2C[C@@H]3[C@H](CC(=O)NC(C)C)[C@@H]3C2)n1.O=C(O)C(F)(F)F	-21.16
Cc1ccc(CN(C)C(=O)NCC(=O)NC(C)(C)C)s1	-5.904
CCOC(=O)CCNC(=O)N1CCOC(Cc2cccc(OC)c2)C1 (configuration not stated)	-8.536
CCc1cnc2c(c1NCc1ccncc1)c(=O)n(C)c(=O)n2C	-11.7
Cc1nnc(CCNC(=O)[C@H]2CNC[C@@H](C(=O)N3CCCC3)C2)s1	111.1
CCC(CNC(=O)c1ccc(F)cc1F)N1CCc2ccccc2C1 (configuration not stated)	10.38
CCOCCC(=O)N1Cc2cnc(-c3ccccc3)nc2C1	-9.321
COCC(=O)Nc1ccc(-c2noc([C@@H]3CCCN3)n2)cn1	10.12
CCn1cc(NC(=O)C2CCN(Cc3noc(C4CC4)n3)CC2)cn1	113.1
Nc1ncnc2nc(C3CCN(C(=O)Cc4ccccc4)C3)ccc12 (configuration not stated)	78.69
O=S(=O)(Cc1ccc(F)cc1)NCc1ccco1	9.126
CNC(=O)CC1CCN(Cc2nc(-c3cccc(Cl)c3)oc2C)CC1	-0.6077
CCS(=O)(=O)N1CCOC2(CCCN(c3ccc(C)nn3)C2)C1.O=C(O)C(F)(F)F (configuration not stated)	0.7716
CN1CCN(Cc2cn3c(n2)CN(Cc2cccc(F)c2)CC3)CC1.O=C(O)C(F)(F)F.O=C(O)C(F)(F)F.O=C(O)C(F)(F)F	118.6

Reference: ChEMBL document CHEMBL3988442, “University of Dundee, Small-Polar-MMV Screening Library” (2021)
